Reference: PubChem BioAssay (EPA / NIEHS)
Inconclusive results are not listed. Active and inactive are the calls of the source. Rule for the calls, unless noted: active = hit-call score of the fitted dose curve at least 0.9, where 1 is the maximum; inactive = score below 0.9.

Key:
[1] = CCTE_Mundy_HCI_iCellGluta_NOG_NeuriteLength: CCTE's Neurite Outgrowth Assay in iCellGluta cells for Neurite Length, Mundy Lab (AID 2284318; active = hit-call score of the fitted dose curve at least 0.9, where 1 is the maximum)
Summary of the method: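 Automated high-content imaging of betaIII-tubulin (Alexa Fluor-488) and Hoechst-stained cells gave neurite length, normalized to the DMSO baseline.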

[2] = CCTE_Mundy_HCI_iCellGluta_NOG_NeuronCount: CCTE's Neurite Outgrowth Assay in iCellGluta cells for Neuron Count, Mundy Lab (AID 2284340; active = hit-call score of the fitted dose curve at least 0.9, where 1 is the maximum;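 note: cells fixed about 48 h after compound addition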)
Summary of the method: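 Neuron count read by automated high-content imaging of Hoechst 33342 and betaIII-tubulin/Alexa Fluor-488 labelling in human iPSC glutamatergic neurons. Activity fitted relative to DMSO.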

[3] = CCTE_Mundy_HCI_iCellGluta_NOG_NeuriteCount: CCTE's Neurite Outgrowth Assay in iCellGluta cells for Neurite Count, Mundy Lab (AID 2284342; active = hit-call score of the fitted dose curve at least 0.9, where 1 is the maximum;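 note: chemical exposure about 48 hours starting 2 hours after plating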)
[4] = Tanguay_ZF_120hpf_MO24: Oregon State University Tanguay Lab 24 Hour Post-fertilization zebrafish Assay for Mortality (AID 2284389)
Summary of the method: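 Embryo death at 24 hpf was recorded as present or absent in Tropical 5D zebrafish, dechorionated at 4 hpf and dosed statically from 6 hpf (28C, 0.64% DMSO); 5 uM trimethyltin chloride served as positive control.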

[5] = Tanguay_ZF_120hpf_CRAN: Oregon State University Tanguay Lab 120 Hour Post-fertilization zebrafish Assay for Craniofacial Malformation (AID 2284397)
Summary of the method: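 Scoring of craniofacial malformation as a binary endpoint was done at 120 hpf by brightfield microscopy and was not done in dead embryos. Exposure was static, starting at 6 hpf, in dechorionated wild-type embryos held singly at 28C with 0.64% DMSO final.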

[6] = Tanguay_ZF_120hpf_MORT: Oregon State University Tanguay Lab 120 Hour Post-fertilization zebrafish Assay for Mortality (AID 2284399)
Summary of the method: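 Mortality, recorded present/absent via brightfield imaging at 24 and 120 hpf, in 5D zebrafish embryos exposed statically from 6 hpf after pronase chorion removal. Exposure at 28C, 0.64% DMSO vehicle, DMSO baseline.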

[7] = Tanguay_ZF_120hpf_EDEM: Oregon State University Tanguay Lab 120 Hour Post-fertilization zebrafish Assay for Edema Malformation (AID 2284400)
Summary of the method: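 Edema recorded as a binary endpoint under brightfield at 120 hpf, excluding embryos that died. Exposure was static, sealed, 28C, from 6 hpf in dechorionated wild-type larvae, final DMSO 0.64%, DMSO as baseline.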

[8] = Tanguay_ZF_120hpf_BRN: Oregon State University Tanguay Lab 120 Hour Post-fertilization zebrafish Assay for Brain Region Malformation (AID 2284402)
Summary of the method: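 Binary brightfield scoring of brain malformation at 120 hpf in 5D wild-type larvae, chorion removed with pronase at 4 hpf. Static exposure began at 6 hpf, 28C, sealed plates, DMSO 0.64% (vol/vol) as vehicle baseline.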

[9] = Tanguay_ZF_120hpf_TCHR: Oregon State University Tanguay Lab 120 Hour Post-fertilization zebrafish Assay for Touch Responsive (AID 2284403)
Summary of the method: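 Binary touch-response calls are made at 120 hpf in 5D wild-type zebrafish larvae. These larvae were dechorionated with pronase and exposed singly from 6 hpf in sealed, dark plates at 28 °C with 0.64% DMSO final; dead embryos are excluded.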

TTR (gene 7276) = test: CCTE_GLTED_hTTR_0.5uM: CCTE's human Transthyretin (hTTR) Inhibition Assay, with 0.5uM TTR, Great Lakes Toxicology and Ecology Division (GLTED) Lab (AID 2284320)
Summary of the method: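 Probe (ANSA) displacement from 0.5 uM human transthyretin was followed by fluorescence (ex 380, em 475) after a 2 h incubation with chemical. Activity was scored as signal loss and fitted positively relative to DMSO.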

[10] = IUF_NPC1_cytotoxicity_72hr: Cytotoxicity Assessment at 72 hours in the Leibniz Research Institute for Environmental Medicine (IUF) Neural Progenitor Cell Proliferation Assay (NPC1) (AID 2284332; active = hit-call score of the fitted dose curve at least 0.9, where 1 is the maximum;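 note: rising LDH signal means more cytotoxicity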)
Summary of the method: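 Membrane-integrity loss is scored from LDH released into the medium, detected as resorufin fluorescence, with activity fitted upward relative to baseline. Test material stays on human fetal-derived progenitor spheres for 72 h.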

[11] = Tanguay_ZF_120hpf_DP24: Oregon State University Tanguay Lab 24 Hour Post-fertilization zebrafish Assay for Delayed Development (AID 2284390)
Summary of the method: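 Scored at 24 hpf as a binary present/absent call of delayed development by brightfield, with dead embryos not assessed. Embryos (5D wild type, chorion removed with pronase at 4 hpf) dosed statically from 6 hpf at 28 C in 0.64% DMSO.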

[12] = CCTE_Padilla_ZF_Score.Craniofacial: CCTE's 144 Hour Post-fertilization zebrafish Assay Score for Craniofacial Malformation, Padilla Lab (AID 2284405)
Summary of the method: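 Craniofacial defects were scored at 6 dpf by two blinded observers using stereomicroscopy. Exposure of wild-type embryos began at 6–8 hpf in sealed wells of 10% Hanks' solution at 26C, with chemical removed by rinsing at 5 dpf.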

[13] = Tanguay_ZF_120hpf_ANY: Oregon State University Tanguay Lab 120 Hour Post-fertilization zebrafish Assay for Any Mortality and Malformation (AID 2284404)
Summary of the method: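 Dechorionated Tropical 5D wild-type embryos, one per well from 6 hpf, static exposure in sealed, dark plates at 28C until 120 hpf, 0.64% DMSO final. Brightfield scoring of mortality and malformations as binary presence/absence, pooling 13 morphology endpoints.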

SERPINA7 (gene 6906) = test: CCTE_GLTED_hTBG: CCTE's human Thyroxine-binding Globulin (TBG) Inhibition Assay, Great Lakes Toxicology and Ecology Division (GLTED) Lab (AID 2284343; active = hit-call score of the fitted dose curve at least 0.9, where 1 is the maximum;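 note: active chemicals lower fluorescence versus DMSO baseline by displacing probe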)
Summary of the method: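 Human thyroxine-binding globulin was exposed to each chemical for 2 hours, during which the ANSA probe could be displaced. Fluorescence was then measured at 380/475 nm, and loss of signal was analysed relative to DMSO.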

[14] = Tanguay_ZF_120hpf_AXIS: Oregon State University Tanguay Lab 120 Hour Post-fertilization zebrafish Assay for Axial Malformation (AID 2284398)
Summary of the method: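 Scoring was binary (present or absent) for body-axis defects, judged by brightfield imaging at 120 hpf in surviving larvae. Exposure was static at 28C from 6 hpf in chorion-free 5D wild-type embryos, with 0.64% DMSO vehicle.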

[15] = CCTE_Deisenroth_5AR_NBTE_donor: CCTE's 5alpha-reductase NanoBRET Target Engagement Assay […], Deisenroth Lab (AID 2284319); conditions: actives raise or lower the signal
Summary of the method: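 HEK293T cells were reverse transfected with an SRD5A2-NanoLuc vector for 20 h, exposed to test chemical (8 points, 10 nM - 29.9 uM) for 3 h, then testosterone tracer for 2 h more. Donor luminescence (460 nm) was read; bidirectional fit versus DMSO.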

[16] = CCTE_Deisenroth_5AR_NBTE_acceptor: CCTE's 5alpha-reductase NanoBRET Target Engagement Assay - Autofluorescence Screen, Deisenroth Lab (AID 2284321); conditions: actives raise or lower the signal;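 note: compound fluorescence in the acceptor channel under 460 nm excitation flags autofluorescence artifacts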
Summary of the method: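 HEK293T cell-based NanoBRET assay read 5 h after dosing; this acceptor channel serves as an autofluorescence artifact screen. Chemicals at nominal 100 uM were scanned in three independent runs (n=3), excitation 460 nm. Fitting was bidirectional versus DMSO baseline.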

SRD5A2 (gene 6716) = test: CCTE_Deisenroth_5AR_NBTE_ratio: CCTE's 5alpha-reductase NanoBRET Target Engagement Assay - Ratio, Deisenroth Lab (AID 2284322); conditions: actives raise or lower the signal
Summary of the method: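 HEK293T cells transiently expressing an SRD5A2-NanoLuc fusion (20 h post-transfection) were exposed to test chemical (10 nM - 29.9 uM, 8 points) for 3 h, then testosterone tracer for a further 2 h. Acceptor/donor BRET ratio was fitted bidirectionally against DMSO baseline.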

Measured: AC50

FC(F)(F)C(F)(F)C(F)(F)C(F)(F)C(F)(F)C(F)(F)C(F)(F)C(F)(F)CCS
inactive: [1] | [3] | [4] | [5] | [6] | [7] | [8] | [9]
active: [2] 5 µM

O=C(O)C(F)(F)C(F)(F)OC(F)(F)F
active: TTR (gene 7276) 31.7 µM
inactive: [1] | [2] | [3] | [4] | [5] | [6] | [7] | [8] | [9]

CC(CCl)OP(=O)(OC(C)CCl)OC(C)CCl (stereo not drawn)
inactive: [1] | [10] | [2] | [3]

O=P(O)(O)OCCC(F)(F)C(F)(F)C(F)(F)C(F)(F)C(F)(F)C(F)(F)F
inactive: [1] | [2] | [3] | [4] | [5] | [7] | [8] | [9]
active: [6] 18.7 µM

OCC(F)(F)C(F)(F)C(F)(F)C(F)F
not listed: TTR (gene 7276) | [10] | [13] | SERPINA7 (gene 6906) | [14] | [15] | [16] | SRD5A2 (gene 6716)
inactive: all other assays above

COC(=O)CCC(F)(F)C(F)(F)C(F)(F)C(F)(F)F
inactive: [4] | [11] | [5] | [6] | [7] | [8] | [9] | [13]
active: TTR (gene 7276) 53.4 µM

FC(F)(I)C(F)(F)C(F)(F)C(F)(F)I
active: TTR (gene 7276) 3.74 µM

FC(F)(F)C(F)(F)C(F)(F)CI
inactive: [1] | [2] | [3] | [4] | [5] | [6] | [7] | [8] | [9]

FC(F)(F)C(F)(F)C(F)(F)C(F)(F)C(F)(F)C(F)(F)CC1CO1 (stereo not drawn)
inactive: [1] | [2] | [3] | [4] | [5] | [6] | [7] | [8] | [9]

C=C(C)C(=O)OCC(F)(F)C(F)(F)C(F)(F)F
not listed: TTR (gene 7276) | [10] | [11] | SERPINA7 (gene 6906) | [14] | [15] | [16] | SRD5A2 (gene 6716)
inactive: all other assays above

OCC(F)(F)C(F)(F)C(F)(F)C(F)(F)C(F)(F)C(F)(F)F
inactive: [4] | [5] | [6] | [7] | [8] | [9]
active: TTR (gene 7276) 36.8 µM

FC(F)(F)C(F)(F)C(F)(F)C(F)(F)C(F)(F)C(F)(F)C(F)(F)C(F)(F)F
inactive: [1] | [2] | [3] | [4] | [5] | [6] | [7] | [8] | [9]

N=C(N)C(F)(F)C(F)(F)C(F)(F)C(F)(F)C(F)(F)C(F)(F)C(F)(F)F
active: TTR (gene 7276) 4.85 µM
inactive: [1] | [2] | [3] | [4] | [5] | [6] | [7] | [8] | [9] | [12]

C=CC(=O)OCC(F)(F)C(F)(F)C(F)(F)C(F)(F)COC(=O)C=C
active: TTR (gene 7276) 0.886 µM | SERPINA7 (gene 6906) 18.2 µM | [4] 28.3 µM | [6] 17.5 µM
inactive: [1] | [2] | [3] | [5] | [7] | [8] | [9]

OCCCC(F)(F)C(F)(F)C(F)(F)C(F)(F)C(F)(F)C(F)(F)C(F)(F)F
inactive: [1] | [2] | [3] | [4] | [11] | [5] | [6] | [7] | [8] | [9]

O=S(=O)(O)C(F)(F)C(F)(F)C(F)(F)C(F)(F)C(F)(F)C(F)(F)C(F)(F)F
active: TTR (gene 7276) 0.0773 µM | [5] 33.4 µM | [14] 49.5 µM | [7] 46.3 µM | [8] 52.4 µM | [9] 43.2 µM | [13] 33 µM
inactive: [4] | [11] | [6]

O=C(O)C(F)(F)C(F)(F)C(F)(F)F
active: TTR (gene 7276) 31.9 µM
inactive: [1] | [2] | [3] | [4] | [5] | [6] | [7] | [8] | [9]

CCN(Cc1cccc(S(=O)(=O)O)c1)c1ccc(C(=C2C=CC(=[N+](CC)Cc3cccc(S(=O)(=O)O)c3)C=C2)c2ccc(O)cc2S(=O)(=O)[O-])cc1
inactive: [15]
active: [16] 1.52 µM | SRD5A2 (gene 6716) 1.56 µM | SERPINA7 (gene 6906) 25.4 µM

O=C(O)C(F)(F)C(F)(F)C(F)(F)C(F)(F)C(F)(F)C(F)(F)C(F)(F)C(F)(F)Cl
active: TTR (gene 7276) 0.252 µM | SERPINA7 (gene 6906) 62.6 µM | [5] 37.2 µM | [7] 37.2 µM | [8] 47.7 µM | [9] 37.2 µM
inactive: [1] | [2] | [3] | [4] | [6]

O=C(OCCOCCOCCOC(=O)c1ccccc1)c1ccccc1
inactive: [15] | [16] | SRD5A2 (gene 6716)

CC(C)(C)C(=O)CC(=O)C(F)(F)C(F)(F)C(F)(F)F
inactive: TTR (gene 7276) | [2] | [3] | [4] | [5] | [6] | [7] | [8] | [9]

O=C(O)C(F)(F)C(F)(F)C(F)(F)C(F)(F)C(F)(F)C(F)(F)C(F)(F)C(F)(F)C(F)(F)C(F)F
active: TTR (gene 7276) 1.03 µM | [6] 37 µM
inactive: [4] | [11] | [5] | [7] | [8] | [9]

CC(Cc1ccc(O)c(O)c1)C(C)Cc1ccc(O)c(O)c1 (stereo not drawn)
active: [15] 64.7 µM | [16] 50 µM | SRD5A2 (gene 6716) 93.7 µM | SERPINA7 (gene 6906) 7.96 µM

O=C(CC(=O)C(F)(F)C(F)(F)F)C(F)(F)F
active: TTR (gene 7276) 3 µM
inactive: [1] | [2] | [3] | [4] | [5] | [14] | [6] | [7] | [8] | [9]

FC(F)(F)C(F)(F)C(F)(F)C(F)(F)C(F)(F)CCI
active: TTR (gene 7276) 18.6 µM | SERPINA7 (gene 6906) 27 µM
inactive: [4] | [5] | [6] | [7] | [8] | [9]
